According to PubChem BioAssay:
Calls of active or inactive are those of the source.

Key:
[1] = binders of probe aFSTL3 on microarray, primary screen, stem cell growth factor project, biochemical, small-molecule microarray, fluorescence 635/667 (AID 1064); conditions: higher = more signal;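 also: measures binding of the biotinylated anti-FSTL3 antibody to printed compounds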
[2] = binders from COS7 lysate, DM2A8 probe, primary screen, torsin A project, cell lysate, small-molecule microarray, fluorescence 635/667 (AID 1065); conditions: higher = more signal, COS7 lysate expressing mutant human TOR1A
[3] = binders of probe aFGF2 on microarray, primary screen, stem cell growth factor project, biochemical, small-molecule microarray, fluorescence 635/667 (AID 1067); conditions: higher = more signal;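 also: measures binding of biotinylated aFGF2 protein to printed compounds on slides; z-score merges feature fluorescence and signal-to-noise across triplicate slides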
[4] = binders of probe aFGF10 on microarray, primary screen, stem cell growth factor project, biochemical, small-molecule microarray, fluorescence 635/667 (AID 1071); conditions: higher = more signal;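 also: score merges 667 nm spot intensity and signal to noise from triplicate slides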
[5] = molecular target: Neurogenic locus notch homolog protein 2 (Homo sapiens) (UniProt Q04721); experiment: Notch2 binders on small-molecule microarrays, primary screen, biochemical, small-molecule microarray, 635 nm fluorescence, stem cell growth factors (AID 1073); conditions: Notch2 binding, higher = more signal
[6] = molecular target: Pro-neuregulin-1, membrane-bound isoform (Homo sapiens) (UniProt Q02297); experiment: NRG1 binders on small-molecule microarrays, primary screen, psychiatric disease protein project, biochemical, small-molecule microarray, fluorescence 635/667 (AID 1075); conditions: NRG1 binding, 635 nm fluorescence, higher = more signal;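 also: score combines 667 nm spot fluorescence with signal to noise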
Sequence of Pro-neuregulin-1, membrane-bound isoform (Homo sapiens) (Q02297 whole entry, looked up, the tested form may be a part, canonical isoform): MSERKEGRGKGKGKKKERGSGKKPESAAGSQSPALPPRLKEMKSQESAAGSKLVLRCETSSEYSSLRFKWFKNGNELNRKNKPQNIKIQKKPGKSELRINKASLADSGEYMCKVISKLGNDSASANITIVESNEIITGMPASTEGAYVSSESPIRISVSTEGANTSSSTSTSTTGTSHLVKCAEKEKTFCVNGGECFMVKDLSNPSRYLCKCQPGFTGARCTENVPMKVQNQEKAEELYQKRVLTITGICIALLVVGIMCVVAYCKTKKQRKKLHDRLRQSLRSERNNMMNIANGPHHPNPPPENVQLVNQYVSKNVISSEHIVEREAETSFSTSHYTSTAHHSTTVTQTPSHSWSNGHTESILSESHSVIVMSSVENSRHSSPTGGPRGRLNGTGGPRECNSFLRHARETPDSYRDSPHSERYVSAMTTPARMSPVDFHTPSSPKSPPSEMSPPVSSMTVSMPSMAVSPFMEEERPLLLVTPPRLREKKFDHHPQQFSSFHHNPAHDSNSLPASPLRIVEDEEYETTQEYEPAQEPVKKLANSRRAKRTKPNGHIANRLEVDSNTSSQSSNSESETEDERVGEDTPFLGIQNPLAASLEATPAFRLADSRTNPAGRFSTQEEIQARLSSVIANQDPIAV

[7] = system: Neuregulin-1 EGF-like domain; experiment: binders of neuregulin-1 EGF-like domain, primary screen, biochemical, small-molecule microarray, 635 nm fluorescence (AID 1081); conditions: small-molecule microarray binding, higher = more signal;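 also: binding of the protein to compounds printed on small-molecule microarray slides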
[8] = FRG1 promoter luciferase signal modulators, primary screen, FRG1 inhibition for FSHD, cell-based, C2C12 myotubes, firefly/Renilla luciferase, luminescence (AID 1084); conditions: higher = more signal, called active from +8 up or from −8 down
[9] = binders of probe aFST on microarray, primary screen, stem cell growth factor project, biochemical, small-molecule microarray, fluorescence 635/667 (AID 1086); conditions: higher = more signal;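 also: score merges 667 nm fluorescence with signal-to-noise of each printed compound spot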
[10] = binders of probe aHhip on microarray, primary screen, stem cell growth factor project, biochemical, small-molecule microarray, fluorescence 635/667 (AID 1087); conditions: higher = more signal;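 also: score merges spot fluorescence at 667nm with spot signal to noise ratio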
[11] = system: PRMT1 (protein arginine N-methyltransferase 1); experiment: PRMT1 binders on small-molecule microarrays, primary screen, biochemical, small-molecule microarray, 635 nm fluorescence (AID 1088); conditions: small-molecule microarray binding, higher = more signal;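 also: binding of Prmt1 protein to compounds spotted on small-molecule microarray slides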
[12] = yeast growth modulation, basal conditions, primary screen, YJM789 clinical isolate, OD600, 24 h (AID 1089);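 also: growth of clinical yeast isolate S. cerevisiae YJM 789 seeded 1000 cells per well; test concentration not given here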; conditions: S. cerevisiae YJM789 growth, higher = more signal, called active from +8 up or from −8 down
[13] = fission yeast growth modulation, primary screen, strain 972, OD600, 24 h, no modulator (AID 1090);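 also: basal condition with compound alone and no growth modifier present; test concentration not given here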; conditions: S. pombe 972 growth, higher = more signal, called active from +8 up or from −8 down
[14] = S. cerevisiae growth modulation with rapamycin, primary screen, strain BY4716, OD600, 96 h (AID 1091); conditions: higher = more signal, called active from +8 up or from −8 down; also: test concentration not given here
[15] = molecular target: Torsin-1A-interacting protein 2 (Homo sapiens) (UniProt Q8NFQ8); experiment: LULL1 binders on small-molecule microarray, primary screen, cell lysate, human LULL1 lysate, 635/667 nm fluorescence (AID 1092); conditions: hLULL1 lysate binding, 635 nm fluorescence, higher = more signal;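 also: probe is lysate of COS7 cells overexpressing human LULL1; score merges per-feature 667 nm fluorescence with signal-to-noise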
Sequence of Torsin-1A-interacting protein 2 (Homo sapiens) (Q8NFQ8 whole entry, looked up): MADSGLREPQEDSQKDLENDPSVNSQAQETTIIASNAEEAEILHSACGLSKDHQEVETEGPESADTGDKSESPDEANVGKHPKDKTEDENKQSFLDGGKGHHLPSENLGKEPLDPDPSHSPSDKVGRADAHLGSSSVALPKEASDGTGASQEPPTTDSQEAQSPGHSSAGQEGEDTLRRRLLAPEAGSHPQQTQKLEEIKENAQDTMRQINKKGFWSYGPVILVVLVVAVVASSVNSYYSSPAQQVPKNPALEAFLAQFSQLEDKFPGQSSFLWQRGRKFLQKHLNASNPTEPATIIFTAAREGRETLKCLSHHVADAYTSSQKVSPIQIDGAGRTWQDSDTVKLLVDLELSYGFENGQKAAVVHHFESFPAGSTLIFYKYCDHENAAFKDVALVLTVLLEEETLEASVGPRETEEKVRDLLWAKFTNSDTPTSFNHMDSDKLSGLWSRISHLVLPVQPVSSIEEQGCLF

[16] = E. coli growth modulation, two-sided OD650, primary screen, E. coli filamentation project, strain DRC41, 24 h (AID 1093); conditions: OD650, 24 h, higher = more signal, called active from +8 up or from −8 down;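 also: MC1000 strain lacking acrAB efflux and sulA so SOS filamentation is blocked; test concentration not given here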
[17] = small-molecule microarray binders of probe aLefty2, primary screen, biochemical, biotinylated probe, 635/667 nm fluorescence (AID 1094); conditions: higher = more signal;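 also: score merges spot fluorescence near 667 nm with spot signal-to-noise ratio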
[18] = system: Noggin (protein binding on small-molecule microarray); experiment: Noggin binders on small-molecule microarray, primary screen, biochemical, 635/667 nm fluorescence (AID 1095); conditions: 635 nm fluorescence, higher = more signal;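 also: score merges 667 nm feature fluorescence with signal to noise over triplicate slides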
[19] = molecular target: Neurogenic locus notch homolog protein 3 (Homo sapiens) (UniProt Q9UM47); experiment: NOTCH3 binders on small-molecule microarray, primary screen, biochemical, 635/667 nm fluorescence (AID 1096); conditions: NOTCH3 binding, 635 nm fluorescence, higher = more signal
Sequence of Neurogenic locus notch homolog protein 3 (Homo sapiens) (Q9UM47 whole entry, looked up): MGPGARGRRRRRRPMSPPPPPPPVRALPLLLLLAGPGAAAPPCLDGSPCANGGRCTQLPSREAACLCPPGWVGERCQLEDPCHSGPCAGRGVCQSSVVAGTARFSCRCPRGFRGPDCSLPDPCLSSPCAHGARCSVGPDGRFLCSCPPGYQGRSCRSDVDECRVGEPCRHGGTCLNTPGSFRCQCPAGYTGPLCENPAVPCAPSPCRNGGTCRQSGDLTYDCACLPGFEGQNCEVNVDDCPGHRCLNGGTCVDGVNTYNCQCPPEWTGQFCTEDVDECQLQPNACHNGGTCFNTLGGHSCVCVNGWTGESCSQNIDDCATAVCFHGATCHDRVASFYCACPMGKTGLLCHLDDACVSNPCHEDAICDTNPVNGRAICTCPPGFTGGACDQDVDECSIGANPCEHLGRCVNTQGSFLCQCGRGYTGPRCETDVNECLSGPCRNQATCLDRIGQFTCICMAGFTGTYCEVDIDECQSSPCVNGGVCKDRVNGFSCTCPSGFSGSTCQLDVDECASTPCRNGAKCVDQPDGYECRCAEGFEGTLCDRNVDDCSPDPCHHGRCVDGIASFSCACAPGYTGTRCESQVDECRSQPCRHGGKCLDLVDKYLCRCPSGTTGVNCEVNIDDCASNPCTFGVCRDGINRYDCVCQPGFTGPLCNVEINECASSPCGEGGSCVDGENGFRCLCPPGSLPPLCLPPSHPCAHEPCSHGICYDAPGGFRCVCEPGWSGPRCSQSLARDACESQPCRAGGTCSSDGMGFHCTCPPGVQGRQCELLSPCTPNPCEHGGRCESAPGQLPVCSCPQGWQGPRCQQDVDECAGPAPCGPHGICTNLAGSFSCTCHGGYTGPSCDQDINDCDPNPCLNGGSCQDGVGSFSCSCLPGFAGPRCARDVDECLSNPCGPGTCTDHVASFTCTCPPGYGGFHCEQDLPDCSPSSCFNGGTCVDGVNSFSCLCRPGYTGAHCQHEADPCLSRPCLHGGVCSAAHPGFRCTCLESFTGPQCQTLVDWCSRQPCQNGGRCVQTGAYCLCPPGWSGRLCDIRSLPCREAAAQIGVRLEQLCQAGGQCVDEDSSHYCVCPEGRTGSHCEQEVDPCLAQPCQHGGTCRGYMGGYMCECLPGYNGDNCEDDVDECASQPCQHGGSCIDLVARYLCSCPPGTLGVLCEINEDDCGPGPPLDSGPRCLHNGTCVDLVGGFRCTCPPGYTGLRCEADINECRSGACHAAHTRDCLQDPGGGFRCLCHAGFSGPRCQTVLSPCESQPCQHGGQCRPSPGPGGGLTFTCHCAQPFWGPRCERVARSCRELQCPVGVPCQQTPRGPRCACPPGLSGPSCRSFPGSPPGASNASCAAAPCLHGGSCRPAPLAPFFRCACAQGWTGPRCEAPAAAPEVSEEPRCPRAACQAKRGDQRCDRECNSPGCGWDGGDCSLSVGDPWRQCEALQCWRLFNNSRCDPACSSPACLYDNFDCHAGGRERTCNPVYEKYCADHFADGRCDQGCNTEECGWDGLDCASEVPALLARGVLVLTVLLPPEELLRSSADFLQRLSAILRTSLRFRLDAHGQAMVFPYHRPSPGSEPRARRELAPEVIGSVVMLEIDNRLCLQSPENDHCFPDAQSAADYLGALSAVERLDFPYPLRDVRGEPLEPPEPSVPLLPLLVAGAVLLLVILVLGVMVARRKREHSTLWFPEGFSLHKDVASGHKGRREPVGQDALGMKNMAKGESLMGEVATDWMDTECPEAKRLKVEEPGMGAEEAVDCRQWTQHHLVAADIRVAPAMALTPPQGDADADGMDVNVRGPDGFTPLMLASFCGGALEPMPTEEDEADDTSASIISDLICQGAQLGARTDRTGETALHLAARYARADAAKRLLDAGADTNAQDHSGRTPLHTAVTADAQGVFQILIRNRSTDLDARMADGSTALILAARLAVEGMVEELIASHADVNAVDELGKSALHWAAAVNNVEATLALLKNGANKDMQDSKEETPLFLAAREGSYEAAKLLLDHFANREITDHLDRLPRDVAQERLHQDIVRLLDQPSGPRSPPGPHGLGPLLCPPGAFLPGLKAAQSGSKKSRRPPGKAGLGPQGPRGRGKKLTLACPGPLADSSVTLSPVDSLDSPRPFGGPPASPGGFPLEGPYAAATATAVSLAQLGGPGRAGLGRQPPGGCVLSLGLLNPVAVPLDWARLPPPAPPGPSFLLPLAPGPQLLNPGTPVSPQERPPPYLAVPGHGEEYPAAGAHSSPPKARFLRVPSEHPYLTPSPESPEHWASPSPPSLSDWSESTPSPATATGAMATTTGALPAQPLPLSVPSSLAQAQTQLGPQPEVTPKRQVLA

[20] = small-molecule microarray binders of probe aEGFR, primary screen, biochemical, biotinylated probe, 635/667 nm fluorescence (AID 1097); conditions: higher = more signal;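 also: probe is a biotinylated anti-EGFR antibody binding compounds printed on slides; score combines fluorescence near 667 nm and signal to noise of each spot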

SMILES	composite z-score [1]	composite z-score [2]	composite z-score [3]	composite z-score [4]	composite z-score [5]	composite z-score [6]	composite z-score [7]	z-score [8]	composite z-score [9]	composite z-score [10]	composite z-score [11]	z-score [12]	z-score [13]	z-score [14]	composite z-score [15]	z-score [16]	composite z-score [17]	composite z-score [18]	composite z-score [19]	composite z-score [20]
COc1ccc(C#Cc2ccc3c(c2)[C@]2(C(=O)N3)[C@H](c3ccc(OCCO)cc3)N3[C@H](c4ccccc4)[C@H](c4ccccc4)OC(=O)[C@H]3[C@@H]2C(=O)N2CCN(c3ncccn3)CC2)cc1	-0.176	0.07	-0.093	0.344	1.2	-0.132	0.135	0.781 (inactive)	-0.0006	-0.318	0.61	1.86 (inactive)	1.23 (inactive)	4.94 (inactive)	1.51	2.6 (inactive)	-0.105	0.346	0.824	-0.0928
N#Cc1ccc(NN2C(C(O)c3ccco3)C=CC3C(=O)N(c4ccccc4)C(=O)C32)cc1 (stereo not given)	0.188	-0.0615	-0.0133	0.758	0.54	0.989	0.754	0.768 (inactive)	0.39	-0.249	0.327	0.0011 (inactive)	0.376 (inactive)	1.7 (inactive)	2.41	-3.5 (inactive)	0.0815	-0.0593	0.591	-0.0411
CCCNC(=O)[C@@]1(Sc2ccc(C)cc2)CC(=O)N(Cc2ccccc2)[C@@H]1c1ccc(CO)cc1I	1.33	-0.0477	-0.0917	-0.008	0.367	0.848	1.23	-1.9 (inactive)	0.692	-0.0346	0.933	-1.09 (inactive)	-1.46 (inactive)	0.605 (inactive)	0.869	0.605 (inactive)	-0.0866	0.54	0.282	-0.11
C[C@H]1NC(=O)C([C@@H](C)OCc2ccccc2)NC(=O)[C@@]23C(=O)N[C@@H](Cc4ccccc4)C2[C@H](C)[C@@]2(C)O[C@H]2C3/C=C/CC/C=C/CNC1=O (stereo not given in full)	-0.0367	0.245	0.0304	0.263	0.258	-0.178	-0.248	0.428 (inactive)	0.114	0.127	-0.1	0.607 (inactive)	-0.657 (inactive)	0.261 (inactive)	-0.147	2.13 (inactive)	-0.016	0.598	-0.0089	0.0143
CN(C)CCCCCCNC(=O)[C@@H]1C[C@@H]2C(=O)NCC(=O)N2[C@@H]1c1ccc(O)cc1	-0.316	1.51	0.0231	1.26	0.194	0.504	1.34	2.08 (inactive)	0.92	0.107	1.53	-1.2 (inactive)	-0.639 (inactive)	-0.296 (inactive)	2.72	-0.427 (inactive)	-0.16	1.47	1.04	-0.0304
COCCOC(=O)N1C(=O)[C@@]2(c3cc(C#Cc4ccc(OC)cc4)ccc31)[C@H](c1ccc(OCCO)cc1)N1[C@H](c3ccccc3)[C@H](c3ccccc3)OC(=O)[C@H]1[C@@H]2C(N)=O	0.261	1.24	-0.0128	0.646	1.46	1.25	1.26	1.06 (inactive)	0.851	0.0972	1.54	1.37 (inactive)	1.87 (inactive)	5.01 (inactive)	1.64	1.37 (inactive)	0.172	1.45	1.02	0.0593
N#Cc1ccc(NN2C(C(O)c3ccccc3)C=CC3C(=O)N(c4ccccc4)C(=O)C32)cc1 (stereo not given)	0.0243	-0.0347	0.111	0.379	0.639	1.15	1.09	0.474 (inactive)	0.64	-0.151	-0.827	-0.541 (inactive)	0.836 (inactive)	1.77 (inactive)	3.29	-0.676 (inactive)	0.228	-0.229	0.552	-0.0531
[N-]=[N+]=Nc1ccccc1[C@H]1OC(c2ccc(OCCCO)cc2)=N[C@@]1(Cc1ccccc1)C(=O)NCc1ccccc1	-0.274	-0.357	0.0722	0.639	1.12	0.883	0.567	-1.55 (inactive)	0.686	0.0373	1.57	-2.78 (inactive)	-2.1 (inactive)	1.12 (inactive)	2.79	1.81 (inactive)	-0.0192	0.641	1.04	-0.0066
CCC[C@@H]1C[C@@]1(CCC)[C@@H](NC(=O)c1cccs1)c1ccc(Cl)cc1	1.38	-0.553	-0.0861	-0.092	-1.6	0.161	-0.405	-2.04 (inactive)	-0.711	-0.254	0.0333	-0.5 (inactive)	-3.76 (inactive)	-0.454 (inactive)	1.4	0.102 (inactive)	0.0395	-1.87	-0.118	-0.435
CC(C)C[C@H]1NC(=O)[C@H](C)NC(=O)[C@@]23C(=O)N[C@@H](Cc4ccccc4)C2[C@H](C)[C@@]2(C)O[C@H]2C3/C=C/C/C=C\CNC1=O (stereo not given in full)	-0.021	0.366	-0.104	-0.0496	-0.465	0.0659	0.511	0.171 (inactive)	-0.521	-0.54	0.653	-1.14 (inactive)	-1.25 (inactive)	-1.07 (inactive)	2.44	-0.847 (inactive)	-0.27	-0.344	0.0715	-0.158
Cc1ccc(F)cc1S(=O)(=O)N[C@@H]1CCN(C(=O)c2ccc(OC(C)C)cc2)C1	-0.473	-0.414	-0.131	0.859	0.957	-0.129	0.602	-3.78 (inactive)	0.475	-0.258	0.981	-0.654 (inactive)	-0.709 (inactive)	-0.966 (inactive)	1.03	0.845 (inactive)	0.0563	0.805	1.13	0.0225
CC(C)(C)OC(=O)CC[C@]1(C(=O)N2CCCCC2)N=C(c2ccc(OCCCO)cc2)O[C@H]1c1ccccc1CN=[N+]=[N-]	-0.193	1.29	0.347	1.14	1.65	1.89	1.38	-2.88 (inactive)	0.821	-0.574	1.54	-4.42 (inactive)	-0.736 (inactive)	-0.279 (inactive)	3.67	2.1 (inactive)	0.694	0.743	1.05	0.314
CO[C@H]1O[C@H](CO)[C@@H](OC(=O)Nc2ccc(C(F)(F)F)cc2)[C@H](OC(=O)Nc2ccccc2)[C@H]1OC(=O)Nc1ccccc1	0.113	0.745	0.233	1.15	1.58	1.72	1.3	2.74 (inactive)	1.07	-0.105	1.53	0.719 (inactive)	-0.304 (inactive)	5.51 (inactive)	3.14	-0.994 (inactive)	0.158	0.896	1.04	0.172
CC(C)N1CC=CC23O[C@@H]4C=CCOC(=O)[C@@H]4[C@H]2C(=O)N(CCCCCCO)[C@@H]3C1=O (stereo not given in full)	-0.895	-0.775	-0.237	1.07	-0.697	-0.126	1.47	0.213 (inactive)	-0.588	-0.949	0.0483	-0.976 (inactive)	-0.174 (inactive)	-1.41 (inactive)	3.29	0.76 (inactive)	-0.315	-0.627	-0.478	-0.2
CN1C(=O)C2C=CC(C(O)COCc3ccccc3)N(Nc3ccccc3)C2C1=O (stereo not given)	-0.121	0.165	0.308	0.389	1.33	0.374	1	0.146 (inactive)	0.486	-0.166	0.691	0.12 (inactive)	1.15 (inactive)	-0.116 (inactive)	3.54	-0.309 (inactive)	0.147	0.28	0.896	-0.0232
COCCOC(=O)N1C(=O)[C@@]2(c3cc(C#CCCO)ccc31)[C@H](c1ccc(OCCO)cc1)N1[C@H](c3ccccc3)[C@H](c3ccccc3)OC(=O)[C@H]1[C@@H]2C(=O)N1CCc2cc(OC)c(OC)cc2C1	-0.392	0.444	-0.0732	0.375	0.921	0.635	1.25	-0.355 (inactive)	0.159	-0.0618	1.55	2.59 (inactive)	1.28 (inactive)	4.19 (inactive)	2.48	0.37 (inactive)	0.022	1.05	1.13	0.0365
O=C(CS)NCCCCCNC(=O)[C@@H]1C[C@@H]2C(=O)N3CCC[C@H]3C(=O)N2[C@@H]1c1ccc(O)cc1	0.344	0.282	-0.0333	0.354	-0.677	0.33	1.32	0.0995 (inactive)	-0.0412	0.127	1.09	-0.0524 (inactive)	-0.207 (inactive)	0.0036 (inactive)	2.81	0.0681 (inactive)	-0.0279	-0.0286	0.164	-0.118
CCCCC=C[C@@H](NC(=O)CCc1ccccc1)c1ccccc1	0.0413	1.04	0.0601	0.404	1.11	1.23	1.24	-1.42 (inactive)	0.843	0.316	0.887	0.174 (inactive)	-1.52 (inactive)	2.19 (inactive)	1.43	-1.52 (inactive)	0.138	0.0567	1.12	0.0184
CC(C)CN1C(=O)[C@@]2(Cc3ccccc31)c1ccccc1C(=O)N(Cc1ccccc1)[C@H]2c1ccc(CO)cc1	0.849	-0.675	-0.148	-0.0466	-0.713	-0.544	-0.152	-0.314 (inactive)	-0.759	-0.261	-0.594	-0.0832 (inactive)	-0.519 (inactive)	-1.46 (inactive)	0.771	-0.336 (inactive)	-0.131	-0.34	-0.395	-0.348
